According to PubChem BioAssay (NCI):
This is part of a sample that, as a whole, favours compounds with a hit. Of some 79,000 tested, about 15% had one in any assay. Calls of active or inactive are those of the source. No stated cut-off is given here; in the data, active means growth inhibition above about 70%; inactive means the rest.

Columns and labels:
[1] = NCI Yeast Anticancer Drug Screen. Data for the rad52 strain (AID 147);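 further: 0% = growth of vehicle-treated control cultures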; conditions: S. cerevisiae rad52 mutant growth inhibition, active compounds read high
Summary of the method: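 Read-out: growth inhibition versus vehicle-treated controls. Cells were a DNA repair-deficient yeast strain treated with compounds.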

[2] = NCI Yeast Anticancer Drug Screen. Data for the wt1 strain (AID 149);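 further: 0% = growth of vehicle-treated wt1 cultures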; conditions: S. cerevisiae wt1 strain (SPY 50644) growth inhibition, active compounds read high
Summary of the method: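 wt1 yeast, compound-treated; % growth inhibition vs vehicle control.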

[3] = NCI Yeast Anticancer Drug Screen. Data for the rad50EPP+ strain (AID 151);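 further: 0% = growth of vehicle-treated control cultures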; conditions: S. cerevisiae rad50 mutant strain, active compounds read high
Summary of the method: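 Growth inhibition read against vehicle controls in rad50EPP+ yeast, a strain altered in DNA damage repair, after compound exposure.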

[4] = NCI Yeast Anticancer Drug Screen. Data for the mgt1 strain (AID 153); conditions: S. cerevisiae mgt1 mutant growth inhibition, active compounds read high
Summary of the method: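 mgt1 yeast grown with test compound; read-out is growth inhibition versus vehicle-treated cultures.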

[5] = NCI Yeast Anticancer Drug Screen. Data for the rad50 strain (AID 155);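 further: 0% = growth of vehicle-only cultures of the same strain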; conditions: S. cerevisiae rad50 strain growth inhibition, active compounds read high
Summary of the method: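 Genetically altered yeast (DNA repair pathway); compound treatment; growth inhibition vs vehicle ctrl.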

[6] = NCI Yeast Anticancer Drug Screen. Data for the mec2-1 strain (AID 157); conditions: S. cerevisiae mec2-1 strain, active compounds read high
Summary of the method: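 Yeast mec2-1 mutant treated with compound. Readout: growth inhibition vs vehicle controls.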

[7] = NCI Yeast Anticancer Drug Screen. Data for the rad14 strain (AID 159);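 further: 0% = growth of vehicle-treated control cultures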; conditions: S. cerevisiae rad14 strain growth inhibition, active compounds read high
Summary of the method: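 Test compounds were applied to a repair-deficient yeast strain. Its growth was then compared with that of cultures given vehicle alone, and inhibition was expressed relative to those controls.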

[8] = NCI Yeast Anticancer Drug Screen. Data for the sgs1 mgt1 strain (AID 161);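 further: 0% = growth of cultures given vehicle only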; conditions: S. cerevisiae sgs1 mgt1 strain, active compounds read high
Summary of the method: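 Inhibition of yeast growth, normalised to vehicle-treated controls, is reported for a strain bearing genetic alterations in DNA damage repair.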

[9] = NCI Yeast Anticancer Drug Screen. Data for the CLN2oe strain (AID 163);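 further: 0% = growth of vehicle-only control cultures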; conditions: S. cerevisiae CLN2oe strain, active compounds read high
Summary of the method: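 Read-out: yeast growth inhibition, expressed relative to vehicle-only controls. The strain bears an engineered cell-cycle alteration.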

[10] = NCI Yeast Anticancer Drug Screen. Data for the cln2 rad14 strain (AID 165);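 further: 0% = growth equal to vehicle treated cultures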; conditions: S. cerevisiae cln2 rad14 strain, active compounds read high
Summary of the method: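 cln2 rad14 yeast strain; compound exposure; growth inhibition read vs vehicle controls.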

[11] = NCI Yeast Anticancer Drug Screen. Data for the wt2 strain (AID 169);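 further: 0% = growth of vehicle-treated yeast cultures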; conditions: S. cerevisiae wt2 strain growth inhibition, active compounds read high
Summary of the method: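 Read-out: growth inhibition versus vehicle-treated control cultures after compound exposure of the yeast strain.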

[12] = NCI Yeast Anticancer Drug Screen. Data for the mlh1 strain (AID 171);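 further: 0% = growth of vehicle-treated control cultures of the same strain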; conditions: S. cerevisiae mlh1 strain growth inhibition, active compounds read high
Summary of the method: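 Read-out: growth inhibition versus vehicle controls. Strain: engineered yeast with a defined DNA repair or cell cycle defect, compound-treated.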

[13] = NCI Yeast Anticancer Drug Screen. Data for the mlh1 rad18 strain (AID 175); conditions: S. cerevisiae mlh1 rad18 strain growth inhibition, active compounds read high
Summary of the method: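 Yeast w/ defined DNA-repair lesions; compound exposure; growth vs vehicle controls → % inhibition.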

[14] = NCI Yeast Anticancer Drug Screen. Data for the rad18 strain (AID 177); conditions: S. cerevisiae rad18 mutant growth inhibition, active compounds read high
Summary of the method: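 Readout: growth inhibition vs vehicle controls. Cells: genetically altered yeast strain, DNA repair defect.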

[15] = NCI Yeast Anticancer Drug Screen. Data for the bub3 strain (AID 167); conditions: S. cerevisiae bub3 mutant strain, active compounds read high
Summary of the method: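 Yeast carrying a defined mutation is treated with each compound, and growth is compared with that of vehicle-exposed cells to give inhibition.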

[16] = NCI Yeast Anticancer Drug Screen. Data for the sgs1 strain (AID 173);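 further: 0% = growth of vehicle-only control cultures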; conditions: S. cerevisiae sgs1 mutant, active compounds read high
Summary of the method: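 Read-out: yeast growth inhibition relative to vehicle controls, following compound exposure of a strain with a defined DNA repair/cell cycle alteration.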

[17] = at 5.0 µM (retest, dose inferred, filed as 0.5)
[18] = at 50.0 µM (retest, dose inferred, filed as 5.0)

Measured: growth inhibition

CN(C)CCn1c2c3ccccc3ccc2c2oc(=O)c3ccccc3c21
active: [1]; at 11.0 µM 94% | [1]; at 33.0 µM 98% | [1]; at 100.0 µM 97% | [2]; at 33.0 µM 92% | [2]; at 100.0 µM 92% | [3]; at 11.0 µM 94% | [3]; at 33.0 µM 97% | [3]; at 100.0 µM 94% | [4]; at 33.0 µM 96% | [4]; at 100.0 µM 93% | [5]; at 11.0 µM 93% | [5]; at 33.0 µM 97% | [5]; [18] 95% | [5]; at 50.0 µM 86.5% | [5]; at 100.0 µM 92% | [6]; at 33.0 µM 95% | [6]; [18] 98% | [6]; at 50.0 µM 88.3% | [6]; at 100.0 µM 91% | [7]; at 33.0 µM 95% | [7]; at 100.0 µM 91% | [8]; [18] 93% | [8]; at 50.0 µM 89% | [9]; at 33.0 µM 90% | [9]; at 100.0 µM 89% | [10]; [18] 93% | [10]; at 50.0 µM 84.5% | [11]; at 33.0 µM 95% | [11]; at 100.0 µM 95% | [12]; at 33.0 µM 95% | [12]; at 100.0 µM 92% | [13]; [18] 96% | [13]; at 50.0 µM 82.7% | [14]; at 33.0 µM 94% | [14]; at 100.0 µM 91%
inactive: [1]; at 1.2 µM 24% | [1]; at 3.7 µM 21% | [2]; at 1.2 µM 13% | [2]; at 3.7 µM 8% | [2]; at 11.0 µM 35% | [3]; at 1.2 µM 19% | [3]; at 3.7 µM 54% | [4]; at 1.2 µM -7% | [4]; at 3.7 µM 10% | [4]; at 11.0 µM 49% | [5]; at 1.2 µM 21% | [5]; at 3.7 µM 51% | [5]; [17] 52% | [6]; at 1.2 µM 17% | [6]; at 3.7 µM 12% | [6]; [17] -12% | [6]; at 11.0 µM 40% | [7]; at 1.2 µM 3% | [7]; at 3.7 µM -2% | [7]; at 11.0 µM 35% | [8]; [17] -1% | [9]; at 1.2 µM -2% | [9]; at 3.7 µM -3% | [9]; at 11.0 µM 36% | [10]; [17] 4% | [11]; at 1.2 µM 12% | [11]; at 3.7 µM 3% | [11]; at 11.0 µM 41% | [12]; at 1.2 µM -10% | [12]; at 3.7 µM -6% | [12]; at 11.0 µM 42% | [13]; [17] 10% | [14]; at 1.2 µM 0% | [14]; at 3.7 µM -7% | [14]; at 11.0 µM 53%

Cn1c(N)nc(-c2ccc(Cl)cc2)c1SSc1c(-c2ccc(Cl)cc2)nc(N)n1C
active: [1]; at 33.0 µM 88% | [1]; at 100.0 µM 98% | [2]; at 100.0 µM 94% | [3]; at 33.0 µM 84% | [3]; at 100.0 µM 97% | [4]; at 33.0 µM 71% | [4]; at 100.0 µM 98% | [5]; at 33.0 µM 73% | [5]; at 50.0 µM 95.5% | [5]; at 100.0 µM 97% | [6]; at 33.0 µM 75% | [6]; at 50.0 µM 93.1% | [6]; at 100.0 µM 97% | [8]; at 50.0 µM 94.8% | [9]; at 100.0 µM 97% | [10]; at 50.0 µM 92% | [15]; at 33.0 µM 82% | [15]; [18] 93% | [15]; at 50.0 µM 94.9% | [15]; at 100.0 µM 97% | [11]; at 33.0 µM 71% | [11]; at 100.0 µM 99% | [12]; at 33.0 µM 82% | [12]; at 100.0 µM 98% | [16]; at 33.0 µM 85% | [16]; at 100.0 µM 98% | [13]; at 50.0 µM 97.8% | [14]; at 33.0 µM 88% | [14]; at 100.0 µM 94%
inactive: [1]; at 1.2 µM -5% | [1]; at 3.7 µM -2% | [1]; at 11.0 µM 33% | [2]; at 1.2 µM 2% | [2]; at 3.7 µM 4% | [2]; at 11.0 µM 16% | [2]; at 33.0 µM 44% | [3]; at 1.2 µM -6% | [3]; at 3.7 µM 9% | [3]; at 11.0 µM 53% | [4]; at 1.2 µM -2% | [4]; at 3.7 µM 0% | [4]; at 11.0 µM 13% | [5]; at 1.2 µM -9% | [5]; at 3.7 µM -17% | [5]; [17] -13% | [5]; at 11.0 µM 6% | [5]; [18] 15% | [6]; at 1.2 µM -1% | [6]; at 3.7 µM 3% | [6]; [17] -15% | [6]; at 11.0 µM 30% | [6]; [18] 13% | [8]; [17] -12% | [8]; [18] 6% | [9]; at 1.2 µM -8% | [9]; at 3.7 µM -2% | [9]; at 11.0 µM 5% | [9]; at 33.0 µM 63% | [10]; [17] 37% | [10]; [18] -3% | [15]; at 1.2 µM -4% | [15]; at 3.7 µM -2% | [15]; [17] -4% | [15]; at 11.0 µM 21% | [11]; at 1.2 µM -1% | [11]; at 3.7 µM 1% | [11]; at 11.0 µM 20% | [12]; at 1.2 µM 0% | [12]; at 3.7 µM 3% | [12]; at 11.0 µM 23% | [16]; at 1.2 µM 0% | [16]; at 3.7 µM 6% | [16]; at 11.0 µM 28% | [13]; [17] -5% | [13]; [18] 24% | [14]; at 1.2 µM -3% | [14]; at 3.7 µM -1% | [14]; at 11.0 µM 34%
